The list is not random: actives were taken first. Their share in the collection is about 2.4%.
M1 ag: human M1 muscarinic receptor agonism. P11229. CHO-K1 hM1, Fluo-8 calcium fluorescence, agonist mode; 0% DMSO, 100% acetylcholine EC100. activation, % at 3 µM. hit rate 0.33% among 360,000. AID 588814;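 active = activation above the run's mean compound activation plus 3 SD, cut at about 16% in these data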;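 also: peak over basal fluorescence ratio within a 140 s kinetic read after compound addition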
Target sequence (P11229 whole entry, looked up): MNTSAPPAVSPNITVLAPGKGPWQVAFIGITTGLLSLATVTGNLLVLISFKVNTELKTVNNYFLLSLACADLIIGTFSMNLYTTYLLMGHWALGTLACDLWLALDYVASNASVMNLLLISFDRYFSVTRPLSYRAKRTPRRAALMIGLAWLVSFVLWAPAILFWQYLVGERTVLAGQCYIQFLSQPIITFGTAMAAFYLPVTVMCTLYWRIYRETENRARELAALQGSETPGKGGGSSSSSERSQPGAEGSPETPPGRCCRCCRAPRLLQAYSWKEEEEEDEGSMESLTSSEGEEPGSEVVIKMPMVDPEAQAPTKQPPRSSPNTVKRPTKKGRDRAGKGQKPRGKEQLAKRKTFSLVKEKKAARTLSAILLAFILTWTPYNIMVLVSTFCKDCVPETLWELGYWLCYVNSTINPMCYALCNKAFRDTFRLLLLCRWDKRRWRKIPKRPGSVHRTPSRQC
CHO-K1 Ca ag: counter-screen for M1 agonists: effect in parental CHO-K1 cells | hit rate 0.48% among 360,000 | activation, % at 3 µM | Fluo-8 calcium fluorescence; scaled to maximal ATP response, vehicle zero | AID 602248; in the data active = activation above about 15%;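 also: untransfected CHO-K1 host cells lacking M1 receptor as counterscreen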
M1 PAM parental: nonselective activator or artifact in parental CHO-K1 calcium assay; ATP EC20, Fluo-8 calcium fluorescence; 0% at ATP EC20, 100% at ATP max; activation, % at 3 µM; hit rate 0.02% among 360,000; AID 602247;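 active = activation above the run cutoff, the mean activation of all test compounds plus 3 SD, cut at about 40% in these data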;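 also: peak over basal fluorescence ratio in a 140 s read after ATP addition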
M1 antag: antagonists of human M1 muscarinic receptor | CHO-K1 hM1, Fluo-8 calcium fluorescence, ACh EC80 antagonist | hit rate 1.3% among 360,000 | inhibition, % at 3 µM;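 active = percent inhibition above its own plate's cutoff, namely the mean of that plate's compound wells plus 3 SD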;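 also: peak over basal fluorescence ratio during 140 s after agonist addition; 0% = ACh EC80 plus DMSO and 100% = DMSO alone without agonist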
CHRM1 PAM: positive allosteric modulators of human M1 muscarinic receptor. P11229. hit rate 0.088% among 360,000. CHO-K1 hM1, Fluo-8 calcium fluorescence, ACh EC20; 0% = ACh EC20, 100% = maximal ACh. activation, % at 3 µM; in the data active = activation above about 19%, passing the limit was not always enough
CHO-K1 Ca antag: M1 antagonist counterscreen hit in parental CHO-K1 cells; inhibition, % at 3 µM; AID 602250; ATP-induced calcium, Fluo-8 fluorescence; hit rate 0.6% among 360,000;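 active = inhibition above a per-plate cutoff, the plate's mean sample inhibition plus 3 SD, cut at about 24% in these data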;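 also: 0% = DMSO plus EC80 ATP and 100% = DMSO alone without ATP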
An asterisk follows results filed as active; . = no result shown.

SMILES	M1 ag	CHO-K1 Ca ag	M1 PAM parental	M1 antag	CHRM1 PAM	CHO-K1 Ca antag
C#CC[N+]1(CC#Cc2ccccc2)CCCCC1	-8	1	18	-4	0	-19
O=C(COC(=O)C1(c2ccccc2)CC1)NNC(=O)c1ccccc1F	-1	6	-20	-11	5	16
CCN(CC)S(=O)(=O)c1ccc(S(=O)(=O)Nc2ccc3c(c2)oc2ccccc23)cc1	-3	0	-6	5	-6	25*
O=C(/C=C/c1ccc(F)cc1)NC(=S)NNC(=O)[C@H]1C[C@@H]1c1ccccc1	49*	40*	1	18	-16	-2
Cc1ccc(S(=O)(=O)CCC(=O)OCC(=O)Nc2cc(S(=O)(=O)N3CCOCC3)ccc2C)cc1	-3	1	-14	13	-4	2
COc1ccc(CNC[C@@H](CCCCN(C)Cc2ccc(OC)cc2)N2C[C@H](c3ccccc3)N(CCc3ccc(Cl)c(Cl)c3)C(=O)C2=O)cc1	21*	30*	4	7	-5	-3
CCCC(=O)NC(=S)Nc1ccc(NC(=O)c2cccs2)cc1	-2	1	16	-4	5	-2
COc1ccc(S(=O)(=O)N2CCC(C(=O)N[C@@H](C)C(=O)NCc3ccccc3OC)CC2)cc1	-6	1	14	-14	11	-15
O=C(OCC(=O)N1CCN(c2ccccc2)CC1)c1cc(Cl)ccc1[N+](=O)[O-]	-3	0	-7	0	0	19
O=C(Nc1ccc(C(=O)O)cc1)/C(=C\c1ccc([N+](=O)[O-])cc1)NC(=O)c1ccc(Br)cc1	-3	-1	-18	6	-9	28*
CC(C)CN(C(=O)c1cccc(S(=O)(=O)N2CCN(Cc3ccccc3)CC2)c1)C1CCS(=O)(=O)C1 (stereo not drawn)	-1	0	-9	-32	25*	-10
COc1ccc([C@@H](OC)[C@@]2(Cc3ccc(O)cc3)N=C(N)N(C)C2=O)cc1	-10	0	9	-6	6	-21
CCCN1CCN(C(=O)c2ccc(-c3ccc([N+](=O)[O-])cc3)o2)CC1	-8	0	-6	1	-3	-9
CCCCNc1c(CC(C)C)nc2nc(C)cc(C)n12	.	-1	-9	.	.	25*
CC(C)(C)OC(=O)NCc1ccc(CNC(=O)c2[nH]cnc2C(=O)NCC(=O)OCc2ccccc2)cc1	4	13	-5	44*	-20	10
CCCCCCCn1c(=O)c(C(=O)OC)c(N)c2ccccc21	4	23*	-8	28	-15	4
Cc1cc(C)c2[nH]c(C)c(CN3CCCCCC3)c(=O)c2c1	-11	0	0	14	-15	-8
CN=C1NC(C)(C)C2CCC(C)(CC2)S1	-9	2	16	39*	-29	-11
Cc1ccc(SCCN2CCN(CCc3ccccc3)CCC2=O)cc1	-13	0	2	11	-5	-2
CSc1ccccc1OCc1cc(C(=O)N2CCSCC2)no1	-3	1	5	2	6	-5
Cc1ccc(S(=O)(=O)n2cnc3cc([N+](=O)[O-])ccc32)cc1C	-5	1	20	-4	5	-7
CCOC(=O)C1CCCN(CC(=O)Nc2cccc(C(C)=O)c2)C1 (stereo not drawn)	-3	1	19	-3	8	-10
CCOC(=O)C1=C[C@@H](C2CCCC2)N(S(=O)(=O)c2ccc([N+](=O)[O-])cc2)[C@H]1c1ccccc1	-4	0	-7	44*	-19	31*
O=C(Cc1ccccc1)N1CCN(C(=O)c2ccc([N+](=O)[O-])cc2)CC1	-10	0	6	-8	3	-9
CN(C(=O)COC(=O)C1CCN(S(=O)(=O)c2ccc3c(c2)OCCO3)CC1)C1CCCCC1	-6	0	-20	17	-5	26*
COc1cn(-c2ccccc2)nc1C(=O)NCc1ccc(C)cc1	-5	-1	16	-16	8	-7
CC(C)(C)C(=O)Nc1ccc(S(=O)(=O)Nc2nccs2)cc1	-5	0	10	15	-5	12
